High-throughput results: PubChem, National Center for Advancing Translational Sciences (NCATS)
Pf growth 48h – Primary qHTS for delayed death inhibitors of the malarial parasite plastid, 48 hour incubation; Potency, µM (series often up to 28.7 µM), without a hit: top-dose activity change, negative = inhibition, most hits filed as inhibitors; hit rate 5.9% among 310,000; AID 504832, 2011; P. falciparum luciferase growth in erythrocytes, 48 h; note: % is set by controls: 0 for no effect and ±100 for the full control effect
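Parasite viability was followed by luminescence of a genomically integrated firefly luciferase. Cultures held 0.1% parasitemia at 2% hematocrit (final), incubated under 5% CO2 at 37 C.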
NS1 inh – qHTS Assay for Inhibitors of Influenza NS1 Protein Function; hit rate 0.4% among 270,000; Potency, µM (series often up to 46.1 µM), for inactives: top-dose activity, positive = more growth; calls by dose curve; note: actives are rising curves; nearly all actives have a fitted effect of over 50% in size
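S. cerevisiae expressing influenza A NS1, grown in glucose, washed, then diluted 1:100 into pH 6.0 -URA galactose medium with 23 nl compound. Growth recovery read as OD600; NS1-free strain serves as control.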
Pf growth 96h – Primary qHTS for delayed death inhibitors of the malarial parasite plastid, 96 hour incubation; P. falciparum luciferase reporter growth, 96 h; Potency, µM (top dose mostly 28.7 µM), without a hit: at the top dose activity change, negative = inhibition, most hits filed as inhibitors; hit rate 6.9% among 320,000; AID 504834, 2011; note: % is set by controls: 0 for no effect and ±100 for the full control effect
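Compounds incubated with erythrocytes infected by luciferase-expressing P. falciparum (2% hematocrit, 0.05% parasitemia final) for 96 hours, 37 C in 5% CO2. Growth inhibition scored as decreased luciferase luminescence.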
SARS PLP yeast – qHTS of Yeast-based Assay for SARS-CoV PLP; S. cerevisiae expressing SARS-CoV PLpro, growth rescue; Potency, µM (highest dose often 32.9 µM), for the others: at the highest dose activity, positive = growth rescue, most hits filed as activators; AID 485353, 2010; hit rate 0.19% among 330,000; calls by dose curve; note: 0% is about no effect; nearly all actives have a fitted effect of over 55% in size
Active calls of the source: *; [ ] = remark or other dose. Rows were chosen to be rich in hits. Some 10% of all compounds tested hit in one or more screens of this group. Unless noted, calls come from the whole dose curve; as a rule, active = well fitted inhibition curve with a large enough effect; inconclusive = small, poorly fitted or top-dose-only effect, or another doubt; inactive = no such curve, though single readings can be large or run the other way. Potency is the fitted concentration of half-maximal effect.

What do the screens show for `CCC(CC)C(=O)c1c[nH]c(C(=O)NCc2cccnc2)c1`?
Pf growth 48h: -10%; Pf growth 96h: 59%; SARS PLP yeast: 0%

How did O=C(COC(=O)c1ccncc1)c1ccc(Cl)c(Cl)c1 do in these assays?
Pf growth 48h: 12%; NS1 inh: 2%; Pf growth 96h: 2%; SARS PLP yeast: 0%

What do the screens show for `COC(=O)c1sc(N)c(C(=O)OC)c1Cn1ncc(Cl)c(Cl)c1=O`?
Pf growth 48h: 13µM*; NS1 inh: 2%; Pf growth 96h: 8.3µM*; SARS PLP yeast: 11%

How did Cc1cc(C)c2nc(N3C(=O)C(O)=C(C(=O)c4ccco4)C3c3ccco3)sc2c1 (stereo not drawn) do in these assays?
Pf growth 48h: 4%; NS1 inh: -3%; Pf growth 96h: 50%; SARS PLP yeast: -16%

What do the screens show for `CCOC(=O)c1sc(NC(=O)/C=C/c2cnn(CC)c2C)c(C(=O)OCC)c1C`?
Pf growth 48h: inconclusive; NS1 inh: 12%; Pf growth 96h: 8.3µM*; SARS PLP yeast: 2%

Results for CCC(NC(=S)NC1CCCCC1)c1ccc(C(C)C)cc1 (stereo not drawn) ?
Pf growth 48h: 8.3µM*; NS1 inh: -78%; Pf growth 96h: 3.3µM*; SARS PLP yeast: -8%

Results for Cc1cc(C)c2cc(C(O)c3nnnn3Cc3ccccc3)c(=O)[nH]c2c1 (stereo not drawn) ?
Pf growth 48h: inconclusive; NS1 inh: -8%; Pf growth 96h: -5%; SARS PLP yeast: -8%

What do the screens show for `CCn1c(=O)n(CC(=O)NCC2CCCO2)c(=O)c2c3c(sc21)COC(C)(C)C3` (stereo not drawn)?
Pf growth 48h: 7%; NS1 inh: 11%; Pf growth 96h: inconclusive; SARS PLP yeast: 9%

What do the screens show for `C=C1CCN([C@@H](C)C(=O)NCCCCCC)S(=O)(=O)c2ccccc21`?
Pf growth 48h: -10%; NS1 inh: 4%; Pf growth 96h: -37%; SARS PLP yeast: 1%

What do the screens show for `O=Cc1cn(CC(O)CN2CCCCC2)c2ccccc12` (stereo not drawn)?
Pf growth 48h: 27%; NS1 inh: 2%; Pf growth 96h: inconclusive; SARS PLP yeast: 0%

What do the screens show for `COc1ccccc1-n1cc(CN2CCN(C3CCCCC3)C(CCO)C2)cn1` (stereo not drawn)?
Pf growth 48h: 1%; NS1 inh: 5%; Pf growth 96h: inconclusive; SARS PLP yeast: 0%

What do the screens show for `COc1ccccc1-n1c(SCC(=O)Nc2ccc3c(c2)OCO3)nc2c(c1=O)SCC2`?
Pf growth 48h: inconclusive; NS1 inh: inconclusive; Pf growth 96h: 1%; SARS PLP yeast: inconclusive

What do the screens show for `COCCOC1CCN(C(=O)C2CCC(=O)N(CCc3ccccc3)C2)CC1` (stereo not drawn)?
Pf growth 48h: -6%; NS1 inh: -2%; Pf growth 96h: 14%; SARS PLP yeast: 12%

Results for Cc1cc(OCc2cc(C(=O)N(C)C3CCOC3)no2)cc(C)c1Cl (stereo not drawn) ?
Pf growth 48h: 6%; NS1 inh: -32%; Pf growth 96h: 70%; SARS PLP yeast: 8%

How did O=C(CSc1nc2[nH]ncc2c(=O)n1-c1ccccc1)c1ccc2c(c1)OCCO2 do in these assays?
Pf growth 48h: inconclusive; NS1 inh: -19%; SARS PLP yeast: 0%

What do the screens show for `Cc1oc(C(=O)O)cc1COc1cccc2ccccc12`?
Pf growth 48h: 5%; NS1 inh: -53%; Pf growth 96h: 2.3µM*; SARS PLP yeast: -8%

What do the screens show for `COc1ccc(C(=O)NC(=S)Nc2nc(C)c(C(=O)N(C)C)s2)cc1`?
Pf growth 48h: 6%; NS1 inh: 6%; SARS PLP yeast: -2%

What do the screens show for `Clc1ccc(COc2ccccc2CNCc2cccnc2)cc1`?
NS1 inh: -10%; Pf growth 96h: 4.7µM*; SARS PLP yeast: 5%

How did Cc1oc2c(c1C(=O)NCc1cccnc1)C(=O)c1ccccc1C2=O do in these assays?
Pf growth 48h: inconclusive; NS1 inh: 2%; Pf growth 96h: 0.15µM*; SARS PLP yeast: -3%

What do the screens show for `CCOC(=O)CCc1c(C)nc2c(c(C)nn2-c2ccccc2)c1C`?
Pf growth 48h: -9%[0.00184 µM]; NS1 inh: -1%; Pf growth 96h: inconclusive; SARS PLP yeast: 0%

Results for CCn1c(/C=C2\C(=O)N(C(C)C)c3ccccc32)nc2ccccc2c1=O ?
Pf growth 48h: 3.7µM*; NS1 inh: -6%; Pf growth 96h: inconclusive; SARS PLP yeast: -2%

What do the screens show for `COc1ccc(S(=O)(=O)N2CCCCC2)cc1NC(=O)Cc1cccs1`?
Pf growth 48h: 12µM*; Pf growth 96h: inconclusive; SARS PLP yeast: 0%

What do the screens show for `CC(CCc1ccccc1)NC(C)C(O)c1ccc(O)cc1` (stereo not drawn)?
Pf growth 48h: inconclusive; NS1 inh: -5%; Pf growth 96h: 1.9µM*; SARS PLP yeast: 1%

What do the screens show for `CN(CC(=O)Nc1ccc(Cl)cc1)c1ccc(S(=O)(=O)N2CCCCC2)cc1[N+](=O)[O-]`?
Pf growth 48h: inconclusive; NS1 inh: -12%; Pf growth 96h: 2.9µM*; SARS PLP yeast: 6%

What do the screens show for `COC(=O)c1cc(=O)[nH]c(=O)[nH]1`?
NS1 inh: 3%

How did O=C(Nc1cc([N+](=O)[O-])ccc1N1CCCC1)c1cccs1 do in these assays?
Pf growth 48h: inconclusive; NS1 inh: 12%; Pf growth 96h: 13µM*; SARS PLP yeast: -2%

Results for C=CCOc1c(Cl)cc(C(=S)N2CCCC2)cc1OCC ?
Pf growth 48h: 28%; NS1 inh: -24%; Pf growth 96h: -14%; SARS PLP yeast: 2%

How did CCn1c(CNC(=O)COc2ccc(C(C)C)cc2)nnc1SCC(=O)Nc1ccc(F)cc1 do in these assays?
NS1 inh: -2%; Pf growth 96h: 8.3µM*; SARS PLP yeast: 5%

How did Cc1cc(CN(C)C(=O)C2CCC(=O)N(CCc3cccc(F)c3)C2)on1 (stereo not drawn) do in these assays?
Pf growth 48h: 5%; NS1 inh: 1%; Pf growth 96h: inconclusive; SARS PLP yeast: -3%

What do the screens show for `O=C(NCC1CCN(C(=O)c2cccc([N+](=O)[O-])c2)CC1)c1cccc([N+](=O)[O-])c1`?
Pf growth 48h: -23%; NS1 inh: -1%; Pf growth 96h: 35%; SARS PLP yeast: -1%

Results for C=CCc1c(C)nc2c(C)cccc2c1SC(=N)N ?
Pf growth 48h: inconclusive; NS1 inh: -5%; Pf growth 96h: 15µM*; SARS PLP yeast: 1%

How did CCn1ccnc1CNC(=O)c1ccc(OC2CCN(C(=O)COC)CC2)cc1 do in these assays?
Pf growth 48h: 14%; NS1 inh: 2%; Pf growth 96h: 5.2µM*; SARS PLP yeast: 15%

What do the screens show for `COc1ccccc1N1CCN(C(=O)C(Cc2ccccc2)NC(=O)C2CCCCC2)CC1` (stereo not drawn)?
Pf growth 48h: 10µM*; NS1 inh: -7%; Pf growth 96h: 0%; SARS PLP yeast: -7%
